Measured values: PubChem BioAssay
Calls of active or inactive are those of the source.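 How the source made its calls: active means compounds killing one labelled cell type while sparing the other, by normalised counts and ratio limits, not self-fluorescent; inactive means the rest.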

Assay: differential killing of epithelial or mesenchymal cells, primary screen, imaging, PC-3E GFP, TEM4-18 mCherry, co-culture (AID 1345086);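 further: cells exposed to compound for 72 h before imaging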;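 on red/green cell ratio (normalised): normalised mesenchymal count divided by normalised epithelial count so high means epithelial killing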
Conditions: imaging cell counts, at 1 µM; for red/green cell ratio (normalised): actives lie on both sides, counts scaled to control wells, 1 = unselective
[1] = measured here: epithelial PC-3E GFP cell survival
[2] = measured here: mesenchymal TEM4-18 mCherry cell survival

| Compound | red/green cell ratio (normalised) | normalised cell number [1] | normalised cell number [2] |
| --- | --- | --- | --- |
| COc1ccc(-c2cc(=O)c3c(O)c(OC)c(O[C@H]4O[C@H](CO[C@@H]5O[C@@H](C)[C@H](O)[C@@H](O)[C@H]5O)[C@@H](O)[C@H](O)[C@H]4O)cc3o2)cc1 | 0.98 (inactive) | 1.05 | 1.03 |
| C=CCOC(=O)N1C(=O)O[C@H]2C(OC(C)=O)C(COC(C)=O)O[C@H](Sc3ccc(C)cc3)[C@H]21 (stereo not given in full) | 0.89 (inactive) | 1.08 | 0.97 |
| O=C(O)CNC(=O)c1ccc([C@H](O)c2ccccc2)cn1 | 0.86 (inactive) | 1.15 | 0.99 |
| O=c1c(O)c(-c2ccccc2)oc2cc(O)cc(O)c12 | 0.9 (inactive) | 1.07 | 0.96 |
| COc1c(N2CC[C@@H](CN)C2)c(F)cc2c(=O)c(C(=O)O)cn(CCc3ccccc3)c12 | 1.14 (inactive) | 0.87 | 1 |
| Cc1c(F)c(F)cc(C(=O)NC(=O)NC2CC2)c1F | 1 (inactive) | 1.02 | 1.02 |
| COC(=O)C1O[C@H](OCc2ccc(OC)cc2)[C@@H](OC(=O)c2ccccc2)[C@@H](OC(=O)c2ccccc2)C1O (stereo not given in full) | 0.84 (inactive) | 1.32 | 1.11 |
| CC(C)=CCCC(C)[C@@H]1CC[C@]2(C)C3=C(CC[C@@]12C)C1(C)CC[C@H](O)C(C)(C)C1CC3 (stereo not given in full) | 0.9 (inactive) | 1.09 | 0.98 |
| O=C1C=CC2=C3c4cc(O)c(O)cc4C[C@@]3(O)COC2=C1 | 1.29 (inactive) | 1.07 | 1.38 |
| OC[C@H]1O[C@H](OC[C@H]2O[C@@H](O)[C@H](O)[C@@H](O)[C@@H]2O)[C@H](O)[C@@H](O)[C@H]1O | 0.93 (inactive) | 0.99 | 0.91 |
| CC(C)CC1OC23SCC(c4ccccc4)N2C(=O)C1C(C)S3 (stereo not given) | 0.8 (inactive) | 1.19 | 0.96 |
| CC(=O)O[C@@H]1CC2C(C)(C)C(=O)CC[C@]2(C)C2CC[C@@]3(C)[C@H](c4ccoc4)OC(=O)C4OC43[C@@]21C (stereo not given in full) | 1.03 (inactive) | 0.94 | 0.97 |
| CC(=O)OCC1O[C@H](Sc2ccc(C)cc2)[C@@H]2[C@@H](OC(=O)N2C(C)=O)C1OC(C)=O (stereo not given in full) | 0.77 (inactive) | 1.36 | 1.05 |
| C=C1[C@@H](C)C2[C@H](Cc3c[nH]c4ccccc34)NC(=O)[C@]23C(=O)/C=C/C(=O)[C@H](OC(C)=O)/C(C)=C/[C@@H](C)C/C=C/[C@H]3[C@@H]1O (stereo not given in full) | 1.13 (inactive) | 0.94 | 1.06 |
| Cc1ccc(S[C@H]2OC(CO)C(O)[C@H](O)[C@@H]2N)cc1 (stereo not given in full) | 0.98 (inactive) | 1 | 0.97 |
| C[C@H]1OC(n2cc(F)c(=O)[nH]c2=O)C(O)[C@@H]1O (stereo not given in full) | 0.91 (inactive) | 1.27 | 1.16 |
| C=C1C/C=C(\C)CC[C@@H]2[C@@H]1CC2(C)C | 1.09 (inactive) | 0.98 | 1.07 |
| COc1cc([C@@]2(C)[C@@H]3[C@@H](C)CCC[C@@H]3C=C[C@@H]2C)oc(=O)c1C=O | 0.92 (inactive) | 1.06 | 0.98 |
| COC(=O)/C(=C1\OC(=O)C(c2ccccc2)=C1O)c1ccccc1 | 1.05 (inactive) | 1.05 | 1.11 |
| Nc1nc2c(c(=O)[nH]1)NC(CNc1ccc(C(=O)NC(CCC(=O)O)C(=O)O)cc1)=CN2 (stereo not given) | 0.83 (inactive) | 1.19 | 0.99 |

| Compound | red/green cell ratio (normalised) | normalised cell number [1] | normalised cell number [2] |
| --- | --- | --- | --- |
| COc1c(F)c(F)cc2c(=O)c(C(=O)NO)cn(C3CC3)c12 | 1.08 (inactive) | 0.97 | 1.04 |
| OCC1O[C@H](O[C@H]2OC(CO)[C@@H](O)[C@@H](O)C2O)C(O)[C@H](O)[C@@H]1O (stereo not given in full) | 1.12 (inactive) | 1.01 | 1.13 |
| Oc1ccc2ccccc2c1Oc1ccc2ccccc2c1 | 0.92 (inactive) | 0.86 | 0.79 |
| COc1cc(O)c2c(=O)c(OC)c(-c3ccc(OC)c(OC)c3)oc2c1 | 1.03 (inactive) | 0.82 | 0.85 |
| CN(C(=O)c1ccccc1)C1C(O[C@@H]2OC(COS(=O)(=O)O)C(NC(=O)c3ccccc3)[C@H](OS(=O)(=O)O)[C@H]2OS(=O)(=O)O)OC2C[C@@H](NC(=O)c3ccccc3)[C@@H](OC3C(NC(=O)c4ccccc4)C[C@@H](NC(=O)c4ccccc4)[C@H](OS(=O)(=O)O)[C@H]3OS(=O)(=O)O)OC2C1OS(=O)(=O)O (stereo not given in full) | 1 (inactive) | 1.06 | 1.06 |
| CCC(C)[C@H]1O[C@]2(CC[C@@H]1C)C[C@@H]1C[C@@H](C/C=C(\C)[C@@H](OC3C[C@H](OC)C(O[C@H]4C[C@H](OC)[C@@H](O)[C@H](C)O4)[C@H](C)O3)[C@@H](C)/C=C/C=C3\COC4[C@H](O)C(C)=C[C@@H](C(=O)O1)[C@]34O)O2 (stereo not given in full) | 0.84 (inactive) | 1.17 | 0.97 |
| COC(=O)C[C@H]1C(C)(C)C(=O)[C@@H]2CC3C4=CC(=O)O[C@@H](c5ccoc5)[C@]4(C)CCC3C1(C)C2=O (stereo not given in full) | 1.11 (inactive) | 0.84 | 0.94 |
| NC(=O)c1cc(F)c(F)cc1F | 0.98 (inactive) | 1.12 | 1.09 |
| CC1=C2[C@](C)(C=CC1=O)C[C@H](O)[C@H]1[C@H](C)C(=O)O[C@]21C | 1.06 (inactive) | 1.09 | 1.15 |
| COC(=O)c1cn(C2CC2)c2c(OC)c(F)c(F)cc2c1=O | 0.9 (inactive) | 1.11 | 1 |
| C[C@]12CCC3c4ccc(O)cc4C[C@@H](CCCCCCCCCS(=O)CCCC(F)(F)C(F)(F)F)C3C1CC[C@@H]2O (stereo not given in full) | 1.23 (inactive) | 0.99 | 1.21 |
| CC(C)(C)[Si](C)(C)OCC1O[C@H](Sc2ccccc2)[C@H]2NC(=O)O[C@H]2C1O (stereo not given in full) | 1.07 (inactive) | 0.97 | 1.05 |
| CC(=O)O[C@H]1CCC2(C)C3=C(CCC2C1(C)C)[C@@]1(C)CC[C@@H](C(C)CCC=C(C)C)[C@]1(C)CC3 (stereo not given in full) | 1.21 (inactive) | 0.67 | 0.81 |
| C=CC(C)(C)c1ccc2[nH]c3c(c2c1)C[C@@H]1CC[C@@]2(O)C4=CC(=O)[C@@H]5O[C@@]4(CC[C@]2(C)[C@@]31C)OC5(C)C | 1.04 (inactive) | 0.97 | 1.01 |
| O=C1C[C@@H]2[C@H](Br)[C@@H](O)C[C@@H]2O1 | 0.73 (inactive) | 1.24 | 0.91 |
| O=C1OCC[C@H]1Oc1ccc(Oc2cnc3ccc(Cl)cc3n2)cc1 | 1.01 (inactive) | 1.08 | 1.09 |
| O=C1NCC[C@H]1Oc1ccc(Oc2cnc3ccc(Cl)cc3n2)cc1 | 0.76 (inactive) | 1.18 | 0.9 |
| CCN(Cc1cccc(S(=O)(=O)O)c1)c1cccc(C(=C2C=CC(=[N+](CC)Cc3cccc(S(=O)(=O)O)c3)C=C2)c2ccc(O)cc2S(=O)(=O)[O-])c1 | 0.88 (inactive) | 1.26 | 1.11 |
| COc1ccc(-c2coc3cc(OC)ccc3c2=O)cc1 | 0.82 (inactive) | 1.34 | 1.09 |
| CO[C@H]1/C=C/C[C@@H](C)OC(=O)c2c(O)cc(O)cc2CC(=O)CCC1 | 1.01 (inactive) | 0.98 | 0.98 |

| Compound | red/green cell ratio (normalised) | normalised cell number [1] | normalised cell number [2] |
| --- | --- | --- | --- |
| CC(C)CCCC(C)C1CCC2C3CC[C@H]4CCCC[C@]4(C)C3CC[C@]12C (stereo not given in full) | 0.9 (inactive) | 1.1 | 0.99 |
| O=C1NCC[C@@H]1Oc1ccc(Oc2cnc3ccc(Cl)cc3n2)cc1 | 0.74 (inactive) | 1.03 | 0.76 |
| CCC[C@H]1Cc2cc3c(-c4c(O)cc(O)c5c(O)c6c(cc45)C[C@H](CCC)OC6=O)c(O)cc(O)c3c(O)c2C(=O)O1 | 0.9 (inactive) | 0.85 | 0.77 |
| CC(=O)O[C@H]1CC2CCC3C(CC[C@@]4(C)C3C[C@H]([N+]3(C)CCCCC3)[C@@H]4OC(C)=O)[C@@]2(C)C[C@@H]1[N+]1(C)CCCCC1 (stereo not given in full) | 0.99 (inactive) | 0.95 | 0.94 |
| CC(CCC(=O)O)[C@H]1CCC2C3CC[C@@H]4CCCC[C@]4(C)C3CC[C@@]21C (stereo not given in full) | 0.93 (inactive) | 1.12 | 1.04 |
| O=C(O)C(O)[C@H](O)[C@H](O)[C@H](O)[C@H](O)CO (stereo not given in full) | 1.28 (inactive) | 1.07 | 1.37 |
| CC(=O)OC1CCC2(C)C3CC(=O)C4(C)C(CC5OC6(CCC(C)CO6)[C@@H](C)C54)C3CC[C@H]2C1 (stereo not given in full) | 0.89 (inactive) | 1.05 | 0.93 |
| NC(=O)c1c(Cl)nc(Cl)c2ccccc12 | 1.12 (inactive) | 0.92 | 1.03 |
| COc1cc(O)c(C(C)=O)c(O)c1 | 0.99 (inactive) | 0.97 | 0.97 |
| CC(=O)O[C@@H]1C[C@@]2(C)C(CC[C@@H]2C(C)=O)C2CCC3=CC(=O)CC[C@]3(C)C21 (stereo not given in full) | 1.08 (inactive) | 0.87 | 0.94 |
| COC(=O)C[C@H]1C(C)(C)C(=O)[C@@H]2CC3=C4CC(=O)O[C@@H](c5ccoc5)[C@]4(C)CCC3C1(C)C2=O (stereo not given in full) | 1.01 (inactive) | 0.78 | 0.78 |
| CC(=O)NC1[C@@H](O)C2OC(c3ccccc3)OCC2O[C@H]1Sc1ccccc1 (stereo not given in full) | 1.03 (inactive) | 1.06 | 1.09 |
| CCC(=O)O[C@]1(C(=O)SCF)[C@H](C)CC2C3CC(F)C4=CC(=O)C=C[C@]4(C)C3(F)[C@@H](O)C[C@@]21C (stereo not given in full) | 1.04 (inactive) | 0.87 | 0.9 |
| COC(=O)C[C@@H]1C2(C)C(=O)[C@@H](CC3=C4CC(=O)O[C@@H](c5ccoc5)[C@]4(C)CCC32)[C@H](OC(C)=O)C1(C)C (stereo not given in full) | 1.06 (inactive) | 0.96 | 1.02 |
| CC(CCC(=O)O)[C@H]1CCC2C3C(C[C@H](O)[C@@]21C)[C@@]1(C)CC[C@@H](O)C[C@H]1C[C@H]3O (stereo not given in full) | 0.97 (inactive) | 1.01 | 0.98 |
| CC(=O)O[C@@H]1CC2C(C)(C)[C@H](O)C[C@H](O)[C@]2(C)C2CC[C@@]3(C)[C@H](c4ccoc4)OC(=O)[C@H]4O[C@]43[C@@]21C (stereo not given in full) | 1.01 (inactive) | 1.01 | 1.03 |
| CCC(CCC(C)[C@H]1CCC2C3CC=C4C[C@@H](OC(C)=O)CC[C@]4(C)C3CC[C@@]21C)C(C)C (stereo not given in full) | 0.94 (inactive) | 1.1 | 1.03 |
| C[C@H](O)[C@@H]1N[C@H]2N(C1=O)c1ccccc1C21CC2C(=O)NC1c1nc3ccccc3c(=O)n12 (stereo not given in full) | 1.08 (inactive) | 0.88 | 0.95 |
| CC1(C)S[C@@H]2[C@H](NC(=O)C(NC(=O)N3CCNC3=O)c3ccccc3)C(=O)N2C1C(=O)O (stereo not given in full) | 0.99 (inactive) | 1.15 | 1.14 |
| CCN1CC(CCN2CCOCC2)C(C(c2ccccc2)c2ccccc2)C1=O (stereo not given) | 0.72 (inactive) | 1.12 | 0.81 |
